Bioassay records deposited in PubChem BioAssay by National Center for Advancing Translational Sciences (NCATS).
IMPase inh: membrane-permeable compound that blocks inositol monophosphatase; P97697; CHO-M1 cells, IP1 accumulation, HTRF TR-FRET ratio; inhibition (IP1 accumulation), % at 46.1 µM; 120,000 tested, under 10 active; active means well fitted curve in the direction sought with a large enough effect in the signal ratio, not every such curve was filed as active; inconclusive means small, poorly fitted or top-dose-only effect, or a change in a side signal; inactive means no such curve, though single readings can be large or run the other way; the % refers to the signal ratio;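 further: cells stimulated with carbachol in lithium chloride buffer; higher means more IMPase inhibition seen as more IP1 and lower FRET ratio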
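Cellular IMPase inhibition is scored as a rise in cytosolic IP1, detected by competitive TR-FRET between d2-labelled IP1 and a europium anti-IP1 antibody. M1-expressing CHO cells were stimulated with carbachol for 30 min at 37C, with lithium (50 mM LiCl) present in the buffer.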
IMPase Li inh: IMPase inhibition in cells with lithium potentiation | hit rate 0.35% among 210,000 | AID 1457 | Potency, µM (top dose mostly 59.4 µM), most hits filed as inhibitors | CHO-M1 cells, IP1 TR-FRET (IP-One), carbachol + lithium;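 further: IP1 builds up when IMPase is blocked and the TR-FRET signal falls; nearly all actives have a fitted effect of over 50% in size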
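Concentration–response in CHO-M1 cells, lithium-potentiated; 30 min at 37C. IP1 detected by competitive TR-FRET after 10 min lysis at RT. Hill-fitted AC50.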
PNC assembly inh: perinucleolar compartment assembly inhibition; PC3M PTB-GFP, PNC prevalence imaging, 16 h; hits give low values; activity change (PNC), negative = inhibition, % at 10 µM; hit rate 3.1% among 140,000; AID 2417;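 active means readout at or below -70, meaning at least 70% loss of cells showing the perinucleolar compartment, a nuclear body marking cancer cells; inconclusive means readout between -30 and a set limit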
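Read-out is percentage of cells bearing a perinucleolar compartment, from automated 20x imaging of fixed, Hoechst-stained PC3M PTB-GFP cells. Cells were seeded 4 h, then exposed 16 h to compound (23 nl of library stock) in duplicate plates.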
HPGD block: blocks human HPGD enzyme activity; P15428; hit rate 4.3% among 150,000; AID 894; Potency, µM, actives largely listed as inhibitors; purified HPGD, NADH fluorescence kinetic, PGE2 substrate; active means well fitted inhibition curve with a large enough effect, not every such curve was filed as active; inconclusive means small, poorly fitted or top-dose-only effect, or another doubt; inactive means no such curve, though single readings can be large or run the other way
Target sequence (P15428 whole entry, looked up): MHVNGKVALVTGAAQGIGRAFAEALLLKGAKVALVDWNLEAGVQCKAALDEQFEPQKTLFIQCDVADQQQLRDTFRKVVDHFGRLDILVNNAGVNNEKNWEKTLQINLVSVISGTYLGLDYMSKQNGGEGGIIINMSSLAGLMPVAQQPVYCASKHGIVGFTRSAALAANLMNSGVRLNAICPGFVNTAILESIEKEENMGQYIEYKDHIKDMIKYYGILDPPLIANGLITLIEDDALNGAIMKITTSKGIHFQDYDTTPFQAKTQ
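20 nM HPGD preincubated 15 min at room temperature with compound in 50 mM Tris-HCl pH 8, 0.01% Tween 20. Started with 1 mM NAD+ and 30 uM prostaglandin E2; NADH fluorescence (360/450 nm) read 5 times over 30-s intervals, last minus first.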
NPSR antagonist: antagonists of human neuropeptide S receptor cAMP signaling; CHO-NPSR cells, cAMP TR-FRET, antagonist mode; Potency, µM (doses to about 38.3 µM), hits mostly inhibitors; hit rate 1% among 220,000; AID 1461; further: nearly all actives have a fitted effect of over 50% in size
Target sequence (Q6W5P4 whole entry, looked up): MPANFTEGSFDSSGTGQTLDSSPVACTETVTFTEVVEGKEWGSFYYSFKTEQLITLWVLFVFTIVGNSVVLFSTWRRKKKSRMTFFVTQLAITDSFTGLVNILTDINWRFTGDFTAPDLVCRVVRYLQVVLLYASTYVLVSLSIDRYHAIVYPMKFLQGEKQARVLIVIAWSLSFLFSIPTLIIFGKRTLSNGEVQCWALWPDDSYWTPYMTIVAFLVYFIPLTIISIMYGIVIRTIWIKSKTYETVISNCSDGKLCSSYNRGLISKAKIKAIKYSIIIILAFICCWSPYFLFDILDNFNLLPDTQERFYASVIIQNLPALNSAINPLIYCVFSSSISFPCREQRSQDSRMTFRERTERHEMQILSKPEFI
ALDH1A1 inh: inhibitors of human aldehyde dehydrogenase 1A1; hit rate 7.3% among 220,000; AID 1030; Purified ALDH1A1, NADH fluorescence, propionaldehyde substrate; P00352; Potency, µM (titrated, usually from 75.3 µM), usual class: inhibitors; active means well fitted inhibition curve with a large enough effect, not every such curve was filed as active; inconclusive means small, poorly fitted or top-dose-only effect, or another doubt; inactive means no such curve, though single readings can be large or run the other way
Numbers stand for hits; i = inactive; ? = inconclusive; nt = no result shown; [ ] = remark or other dose. A selection: hits, their analogues and other compounds. The true share with any hit is near 11%. Unless noted, the call rests on the fitted dose curve; in most records, active means well fitted curve in the direction sought with a large enough effect; inconclusive means small, poorly fitted or top-dose-only effect, or another doubt; inactive means no such curve, though single readings can be large; an effect the other way counts as inactive or inconclusive.

SMILES	IMPase inh	IMPase Li inh	PNC assembly inh	HPGD block	NPSR antagonist	ALDH1A1 inh
CC(C)CCn1c(O)c(N=NC(=O)c2ccco2)c2ccccc21	nt	i	i	i	i	i
COc1ccc(OCCCC(=O)NCC(C)C)cc1	i	i	?	25µM	i	i
COC(OC)c1nc(SCC(=O)Nc2cccc(Cl)c2)ncc1C(=O)O	nt	nt	nt	nt	i	28.2µM
Brc1ccccc1-c1nnc(CSc2nnnn2-c2ccccc2)o1	i	i	i	16µM	i	10µM
COC(=O)c1cc(CC(=O)c2ccc(O)cc2O)c(C)o1	i	i	i	16µM	i	i
CN(C)c1ccc(N=Nc2ccccc2C(=O)OCC(=O)NCC2CCCCC2)cc1	nt	i	i	i	i	i
Cc1ccc(S(=O)(=O)NCC(c2cccnc2)N(C)C)cc1 (centres undefined)	i	i	i	i	i	32µM
CO/N=C/C1CCN(c2ncc(C(F)(F)F)cc2Cl)C1=O (centres undefined)	nt	i	nt	nt	i	32µM
O=C1CC(Nc2ccc(N3CCOCC3)cc2)C(=O)N1c1cccc(C(F)(F)F)c1 (centres undefined)	i	i	i	i	i	8.9µM
COc1ccccc1-c1nnc2sc(-c3ccc(N(C)C)cc3)nn12	i	nt	i	nt	?	?
COc1cccc(/C=N/NC(=O)c2cc3c(OC)c(OC)ccc3[nH]2)c1OC	nt	i	-83.6	?	i	?
CC(=O)c1ccc(NC(=S)Nc2cccc3cnccc23)cc1	nt	nt	nt	nt	i	nt
COc1ccc(-n2nc(C(=O)O)nc2-c2ccccc2)cc1	i	i	i	i	i	i
COC(=O)c1ccc(/C=C/C(=O)c2cccc(OC)c2)cc1	nt	i	?	i	i	i
Cc1nn2c3ccccc3n(CCN3CCCCC3)c2nc1=O	i	i	i	i	i	?
N#CC1=C(N)Oc2c(ccc3ccccc23)C1c1ccsc1 (centres undefined)	i	i	i	i	?	i
C=CCN=C(CC)C1=C(O)CCCC1=O	i	nt	-108.6	nt	i	i
COc1ccc(C2CC(=O)N3CN(c4ccc(C)c(Cl)c4)CSC3=C2C#N)cc1 (centres undefined)	i	i	i	?	i	3.16µM
CCCCc1nnc(SCCSc2nnc(CCCC)n2N)n1N	i	i	i	i	i	17.8µM
COC(=O)CSC1=C(C#N)C(c2ccc(C)o2)CC(=O)N1 (centres undefined)	nt	i	nt	nt	i	i
NS(=O)(=O)c1ccc(NC(=O)COC(=O)CCC2CCCC2)cc1	nt	i	nt	nt	i	i
CC(=O)Nc1nonc1-c1nc2ccccc2n1Cc1ccccc1	?	i	i	?	i	?
Cc1ccc2oc(=O)c(/C=C(\O)c3ccco3)nc2c1	nt	nt	nt	nt	i[7.67 µM]	nt
COc1cc(C)c(CNc2cc(C)cc(C)c2)cc1C	i	i	i	i	i	i
COc1ccc(OC)c(NC(=O)CSc2nc3c(c(=O)n(C)c(=O)n3C)n2C)c1	i	i	i	i	i	i
SMILES	IMPase inh	IMPase Li inh	PNC assembly inh	HPGD block	NPSR antagonist	ALDH1A1 inh
CCOc1ccccc1NC(=O)CN(c1ccc(C)cc1)S(=O)(=O)c1c(C)noc1C	i	i	-132	i	i	i
COc1cc(Nc2ccc(C(=O)O)cc2[N+](=O)[O-])cc(OC)c1	nt	i	i	20µM	i	i
O=C(CSc1nnc(SCc2ccccc2)s1)N/N=C/C=C\c1ccco1	i	i	i	16µM	i	18µM
CCc1ccc(NCCC(=O)c2ccc(Br)cc2)cc1	i	nt	i	nt	i	i
CC1CCCN(S(=O)(=O)c2ccc(NC(=O)c3cccc(-n4cnnn4)c3)cc2)C1 (centres undefined)	i	i	i	28.2µM	i	?
Cc1cc(C(=O)CSc2ncccn2)c(C)n1Cc1ccco1	nt	i	nt	nt	i	?
Cc1ccc(NC(=O)c2nc(C)n(-c3ccc([N+](=O)[O-])cc3)n2)cc1	i	i	i	i	i	?
CCOC(=O)Cc1c(C)nc2c(-c3ccccc3)c(C)[nH]n2c1=O	i	i	i	?	i	i
CNS(=O)(=O)c1ccc(NC(=S)Nc2ccc3c(c2)OCO3)cc1	nt	i	nt	nt	i	5µM
O=S(=O)(c1ccc(NC(=S)Nc2ccccc2)cc1)N1CCOCC1	nt	i	i	i	i	20µM
CSc1nc(N)nc(SCC(=O)Nc2ccc(Cl)cc2)c1C#N	i	i	?	?	?	?
S=C(NCc1ccccc1)NCc1ccc2c(c1)OCO2	i	i	?	16µM	i	?
O=C(Nc1nccs1)c1cc(-c2ccccc2)nc2ccccc12	nt	i	i	18µM	i	i
O=C(NCC(F)(F)F)Nc1cccnc1	i	i	-100	i	i	i
COc1ccc(-n2c(=O)c(-c3cccs3)nc3cnc(Nc4cccc(OC)c4)nc32)cc1	nt	i	nt	i	nt	i
Cc1ccc(N=Nc2c(N)n(-c3ccccc3)[nH]c2=O)cc1	i	i	i	i	i	i
O=C(CCc1ccccc1)N1CCN(c2ccc([N+](=O)[O-])cc2)CC1	nt	i	nt	nt	i	2.2µM
CCOc1ccc(C2=Nc3ccccc3C(c3ccc(N4CCOCC4)cc3)=NN2)cc1	i	i	i	i	i	?
C=CCN=C(C)C1=C(O)CCC1=O	i	i	i	i	i	i
CCOc1ccc(N(C)S(=O)(=O)c2ccc3[nH]cc(C(=O)NCC4CCCO4)c(=O)c3c2)cc1 (centres undefined)	i	i	?	14.1µM	i	i
CN(C)CCC(=O)c1cccc(Br)c1	nt	i	nt	nt	i	0.0398µM
CCOC(=O)c1ccc(N=c2ssnc2Cl)cc1	nt	i	nt	nt	i	2µM
Cc1cc(Cl)ccc1OCCCC(=O)N1CCCCC1	i	i	i	6.31µM	?	i
CC(C)CNC(C(=O)Nc1ccc([N+](=O)[O-])cc1Br)c1ccccc1 (centres undefined)	i	i	i	i	i	3.5µM
CCOc1ccc(NCC(=O)Nc2ccc(Cl)cc2C)cc1	i	i	i	i	i	3.55µM
CC1(C)Cc2nc3oc4c(N(CCO)Cc5ccccc5)ncnc4c3cc2CO1	i	i	i	?	i	?
COC(=O)c1ccccc1NC(=O)c1ccc(Cn2cc(Cl)cn2)o1	i	i	i	i	i	i
Cn1cc(CN2CCc3ccccc3C2)c2ccccc21	i	i	i	i	i	14µM
C=CCN1C(=O)C(O)(CC(=O)c2ccc(-n3cccc3)cc2)c2ccccc21 (centres undefined)	i	i	?	i	i	0.501µM
Cn1cccc1C(C#N)c1cccc(F)c1C#N (centres undefined)	nt	i	nt	nt	i	25.1µM
